Data from PubChem BioAssay (EPA / NIEHS).
Active and inactive are the calls of the source. The calls were made as follows: active = hit-call score of the fitted dose curve at least 0.9, where 1 is the maximum; inactive = score below 0.9.

Test: CCTE_Deisenroth_5AR_NBTE_donor: CCTE's 5alpha-reductase NanoBRET Target Engagement Assay […], Deisenroth Lab (AID 2284319)
Settings: actives raise or lower the signal
Procedure: CCTE_Deisenroth_5AR NBTE (5alpha-reductase NanoBRET Target Engagement Assay) is a cell-based, single-readout assay that uses HEK293T, a human kidney cell line, with measurements taken at 5 hours after chemical dosing in a 384 well plate. This assay includes a primary and secondary screen as well as an autofluorscence screen.CCTE_Deisenroth_5AR NBTE_donor is one of four assay components measured from the CCTE_Deisenroth_5AR NBTE assay. It is designed to make measurements of donor luminescence, as detected by bioluminescence intensity emission signals using spectrometry technology.Data from the assay component CCTE_Deisenroth_5AR NBTE_donor was analyzed into 1 assay endpoint. This assay endpoint, CCTE_Deisenroth_5AR NBTE_donor, was analyzed with bidirectional fitting relative to DMSO as the negative control and baseline of activity. Using a type of inducible reporter, gain or loss-of-signal activity can be used to understand changes in the donor luminescence as related to 5alpha-reductase catalytic function. Furthermore, this assay endpoint can be referred to as a secondary readout, because this assay has produced multiple assay endpoints where this one serves an artifact detection function.
For transient expression of the SRD5A2-NanoLuc fusion protein, HEK293T cells are reverse transfected with pNLF1-C-SRD5A2 expression vector and incubated for 20 hours to facilitate fusion protein expression. For assay setup, 384-well non-binding surface (NBS) microplates are pre-dispensed with test chemical across an 8-point concentration series (10 nM - 29.9 uM) with two technical replicates per run. Cell suspensions are dispensed into the microplates and incubated with test chemical for a duration of three hours. Following pre-incubation with test chemical, the testosterone tracer is dispensed into each well and incubated an additional two hours. The total incubation period with test chemical is five hours, with testosterone tracer added the final two hours to reach target engagement equilibrium. For the NanoBRET endpoint measurements, a solution of Nano-Glo substrate and extracellular NanoLuc inhibitor solution is added to each test well and immediately scanned on a plate reader configured with multichromatic emission settings for donor luminescence ([…]) and acceptor fluorescence ([…]). DMSO solvent controls are included as baseline control. Plate-matched samples are run with mock tracer conditions or testosterone tracer to discriminate any potential non-specific substrate interference.

**Q.** For Cc1ccc(C(C)c2ccc(C)c(C)c2)cc1C, which outcome is on record?
**A.** The outcome was “inactive”.

**Q.** With CN(C)c1ccc(C(=N)c2ccc(N(C)C)cc2)cc1 as the molecule, how does the outcome read?
**A.** Its outcome is “inactive”.

**Q.** For CCCCCCCC/C=C\CCCCCCCC(=O)O, which outcome is on record?
**A.** Its outcome is “inactive”.

**Q.** With CCCc1ccc(OC)cc1 as the molecule, how does the outcome read?
**A.** The outcome was “inactive”.

**Q.** With CCN(CCC#N)c1ccc(N=Nc2c(Cl)cc([N+](=O)[O-])cc2Cl)cc1 as the molecule, how does the outcome read?
**A.** The outcome was “inactive”.

**Q.** Which outcome does the source give for COC(=O)c1c(C)cc(O)c(C)c1O here?
**A.** Its outcome is “inactive”.

**Q.** For C1CN(SSN2CCOCC2)CCO1, which outcome is on record?
**A.** The outcome was “inactive”.

**Q.** With CC1=NN(c2cc(S(=O)(=O)O)ccc2Cl)C(=O)C1N=Nc1ccccc1 (stereo not given) as the molecule, how does the outcome read?
**A.** Its outcome is “inactive”.

**Q.** For CCCCCCCC[N+](C)(CCCCCCCC)CCCCCCCC, which AC50 is on record?
**A.** The AC50 was 11.4 µM (active).

**Q.** With Oc1ccc(Cl)cc1Cc1cc(Cl)ccc1O as the molecule, how does the outcome read?
**A.** Its outcome is “inactive”.
